Experimental data from PubChem BioAssay (Tox21).
Inconclusive results are not listed. The source made the active and inactive calls. Unless noted, the call rests on the fitted dose curve; in most records, active means well fitted curve in the direction sought with a large enough effect in the repeat runs; inconclusive means weak or mixed curves; inactive means no such curve, though single readings can be large; an effect the other way counts as inactive or inconclusive.

Legend:
[1] = molecular target: Thyrotropin receptor (Homo sapiens) (UniProt P16473); assay: qHTS assay to identify small molecule agonists of the thyroid stimulating hormone receptor (TSHR) signaling pathway (AID 1224843; calls by dose curve; further: nearly all actives have a fitted effect of over 45% in size)
Summary of the method: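 Cell line HEK293 with TSHR; density 800/well. Exposure 30 min RT. Readout HTRF cAMP (cAMP-d2/anti-cAMP-cryptate), 1 h RT before reading.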

[2] = qHTS assay to identify small molecule agonists of the hypoxia (HIF-1) signaling pathway - cell viability counter screen (AID 1224844; calls by dose curve; further: nearly all actives have a fitted effect of over 50% in size; further: potency means the concentration at half of the fitted maximal effect)
Summary of the method: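 HRE-bla ME-180 cells in medium with 0.5% dialyzed FBS were preincubated 5 hrs at 37C, exposed to compounds for 17 hrs, then viability was read as CellTiter-Glo luminescence after 30 min at room temperature, in the reporter wells.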

[3] = qHTS assay to identify small molecule agonists of the hypoxia (HIF-1) signaling pathway (AID 1224846; active means well fitted activation curve with a large enough effect in the signal ratio in the repeat runs, not every such curve was filed as active; the % refers to the signal ratio)
Summary of the method: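 HRE-bla ME-180 cells (beta-lactamase reporter under hypoxia response element) were plated at 2,000 cells/well in medium with 0.5% dialyzed FBS, rested 5 hrs, then given compounds in DMSO for 17 hrs at 37C, 5% CO2. Reporter induction was read with CCF4-AM FRET substrate.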

[4] = qHTS RealTime-Glo MT Cell Viability Assay in HepG2 cells - 24 hour (AID 1224867); further: nearly all actives have a fitted effect of over 50% in size; further: potency means the concentration at half of the fitted maximal effect
Summary of the method: (§1)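 Compound treatment began 5 h after plating HepG2 cells (600/well) with NanoLuc luciferase and prosubstrate. Plates stayed at 37 C for 40 h; luminescence was captured at six time points, 0 h through 40 h.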

[5] = qHTS RealTime-Glo MT Cell Viability Assay in HEK293 cells - 32 hour (AID 1224868); further: nearly all actives have a fitted effect of over 50% in size; further: potency means the concentration at half of the fitted maximal effect
Summary of the method: (§2)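 Quantitative high-throughput screen of the Tox21 10K library in HEK293: cells and RealTime-Glo reagents plated together, compound added at 5 h, luminescence monitored through 40 h at 37 C.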

[6] = A CellTox Green Cytotoxicity Assay to monitor cytotoxicity in HEK293 cells - 0 hour (AID 1224869); further: nearly all actives have a fitted effect of over 50% in size
Summary of the method: (§3)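 HEK293 cells premixed with CellTox Green dye were seeded at 600 cells/well and left 5 h at 37 C/5% CO2 before pin transfer of 23 nL compound in DMSO. Fluorescence from dye bound to dead-cell DNA was read during 40 h treatment.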

[7] = qHTS RealTime-Glo MT Cell Viability Assay in HepG2 cells - 40 hour (AID 1224870); further: nearly all actives have a fitted effect of over 50% in size; further: potency means the concentration at half of the fitted maximal effect
Summary of the method: (§4)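 HepG2 cells mixed with RealTime-Glo MT reagents (NanoLuc plus cell-permeant prosubstrate) were seeded at 600 cells/well, incubated 5 h at 37 C/5% CO2, then pinned with compounds in DMSO; nonlytic luminescence tracked viability during 40 h treatment.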

[8] = qHTS RealTime-Glo MT Cell Viability Assay in HEK293 cells - 16 hour (AID 1224872); further: nearly all actives have a fitted effect of over 50% in size; further: potency means the concentration at half of the fitted maximal effect; on activity change, negative = cytotoxicity: top concentration of the series differs between compounds
Summary of the method: as §2

[9] = qHTS RealTime-Glo MT Cell Viability Assay in HepG2 cells - 8 hour (AID 1224873); further: nearly all actives have a fitted effect of over 55% in size
Summary of the method: as §4

[10] = qHTS RealTime-Glo MT Cell Viability Assay in HEK293 cells - 40 hour (AID 1224874); details: RealTime-Glo luminescence; max response: stronger effect = lower value; further: nearly all actives have a fitted effect of over 50% in size; further: potency means the concentration at half of the fitted maximal effect
Summary of the method: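 HEK293 cells mixed with RealTime-Glo reagents (NanoLuc plus cell-permeant prosubstrate) at 600 cells/well, preincubated 5 h at 37 C/5% CO2, then given 23 nL compound in DMSO. Nonlytic luminescence from viable cells was read at 0, 8, 16, 24, 32 and 40 h.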

[11] = A CellTox Green Cytotoxicity Assay to monitor cytotoxicity in HEK293 cells - 24 hour (AID 1224875); further: nearly all actives have a fitted effect of over 45% in size; further: potency means the concentration at half of the fitted maximal effect
Summary of the method: as §3

[12] = qHTS RealTime-Glo MT Cell Viability Assay in HepG2 cells - 32 hour (AID 1224877); further: nearly all actives have a fitted effect of over 55% in size; further: potency means the concentration at half of the fitted maximal effect
Summary of the method: as §1

[13] = A CellTox Green Cytotoxicity Assay to monitor cytotoxicity in HepG2 cells - 24 hour (AID 1224878); further: nearly all actives have a fitted effect of over 45% in size; further: potency means the concentration at half of the fitted maximal effect
Summary of the method: (§5)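 HepG2 cells were seeded together with the CellTox Green dye at 600 cells/well, left 5 h at 37 C/5% CO2, then given compounds in DMSO. Fluorescence from dye bound to dead-cell DNA was read repeatedly over 40 h of treatment at 37 C.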

[14] = A CellTox Green Cytotoxicity Assay to monitor cytotoxicity in HepG2 cells - 40 hour (AID 1224879); further: nearly all actives have a fitted effect of over 40% in size; further: potency means the concentration at half of the fitted maximal effect
Summary of the method: as §5

[15] = qHTS assay to identify small molecule agonists of H2AX - cell viability counter screen (AID 1224847; calls by dose curve; further: top concentration of the series differs between compounds; nearly all actives have a fitted effect of over 30% in size)
Summary of the method: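 For this counter screen, overnight-attached CHO-K1 cells received test compounds (15 concentrations, 0.76% DMSO final); 3 hr later at 37C, CellTiter-Glo reagent was added and luminescence recorded after 30 min at room temperature.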

[16] = A CellTox Green Cytotoxicity Assay to monitor cytotoxicity in HEK293 cells - 40 hour (AID 1224871); further: nearly all actives have a fitted effect of over 45% in size; further: potency means the concentration at half of the fitted maximal effect
Summary of the method: as §3

[17] = qHTS assay to identify small molecule agonists of H2AX (AID 1224845; active means well fitted activation curve with a large enough effect in the signal ratio in the repeat runs, not every such curve was filed as active; the % refers to the signal ratio)
Summary of the method: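 Wild-type CHO-K1 cells plated overnight, then exposed 3 hr at 37C to compounds at 15 concentrations (0.76% DMSO). Lysed, then HTRF anti-pH2AX(S139)-cryptate/anti-H2AX-d2 detection after 24 hr at room temperature; emissions 665 and 620 nm.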

[18] = A CellTox Green Cytotoxicity Assay to monitor cytotoxicity in HepG2 cells - 16 hour (AID 1224876); further: nearly all actives have a fitted effect of over 45% in size; further: potency means the concentration at half of the fitted maximal effect
Summary of the method: as §5

[19] = qHTS assay to identify small molecule antagonists of the estrogen related receptor (ERR) signaling pathway from Tox21 library (AID 1224848); further: nearly all actives have a fitted effect of over 50% in size; further: potency means the concentration at half of the fitted maximal effect
Summary of the method: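 Screening used an ERR reporter line supplied by NTP, exposed for 18 h at 37 C to library compounds delivered in DMSO. Signal was luciferase luminescence developed with ONE-Glo at room temperature for 30 min.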

[20] = qHTS assay to identify small molecule agonists of the estrogen related receptor (ERR) signaling pathway from Tox21 library (AID 1224849; calls by dose curve; further: nearly all actives have a fitted effect of over 15% in size); details: ERR reporter cell line, ONE-Glo luciferase, 18 h; at 92.4 µM (top of the series) unless noted
Summary of the method: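 ERR reporter cell line (NTP) seeded, rested 6 h at 37 C/5% CO2, then pinned with Tox21 compounds in DMSO. After 18 h at 37 C, ONE-Glo luciferase luminescence was read following 30 min at room temperature.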
On the % scale 0 is the no-effect control and ±100 the full control effect.

Chain of Thyrotropin receptor (Homo sapiens) (P16473 whole entry, looked up): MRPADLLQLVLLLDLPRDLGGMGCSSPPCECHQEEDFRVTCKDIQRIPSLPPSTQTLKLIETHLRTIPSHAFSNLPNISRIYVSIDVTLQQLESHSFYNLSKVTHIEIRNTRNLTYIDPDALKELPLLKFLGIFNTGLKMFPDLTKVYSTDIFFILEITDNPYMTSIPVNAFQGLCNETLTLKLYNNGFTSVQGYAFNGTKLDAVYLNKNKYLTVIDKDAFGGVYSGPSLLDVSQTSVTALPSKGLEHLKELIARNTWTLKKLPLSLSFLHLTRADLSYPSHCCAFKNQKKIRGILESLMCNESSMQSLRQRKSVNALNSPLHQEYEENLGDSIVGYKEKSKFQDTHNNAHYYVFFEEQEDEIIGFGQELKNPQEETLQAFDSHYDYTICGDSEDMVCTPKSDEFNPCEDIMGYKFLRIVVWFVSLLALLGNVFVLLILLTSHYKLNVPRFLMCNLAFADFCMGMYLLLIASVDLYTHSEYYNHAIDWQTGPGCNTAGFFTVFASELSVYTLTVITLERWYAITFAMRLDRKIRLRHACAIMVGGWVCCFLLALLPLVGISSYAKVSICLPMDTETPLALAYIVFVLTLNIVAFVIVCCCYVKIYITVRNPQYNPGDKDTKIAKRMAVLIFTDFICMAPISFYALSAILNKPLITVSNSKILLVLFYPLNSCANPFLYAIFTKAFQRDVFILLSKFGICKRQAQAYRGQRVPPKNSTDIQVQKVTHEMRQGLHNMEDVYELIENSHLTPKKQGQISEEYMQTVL

Oc1cccc(Nc2ccccc2)c1
inactive: Potency [1] | Potency [2] | outcome [3] | Potency [4] | Potency [6] | Potency [7] | Potency [9] | Potency [11] | Potency [12] | Potency [13] | Potency [14]
active: Potency [5] 14.4 µM | Potency [8] 22.8 µM | Potency [10] 12.8 µM

CO/N=C(/C(=O)N[C@@H]1C(=O)N2C(C(=O)O)=C(COC(N)=O)CS[C@H]12)c1ccco1
inactive: Potency [1] | Potency [2] | outcome [3] | Potency [15] | Potency [4] | Potency [5] | Potency [6] | Potency [7] | Potency [16] | Potency [8] | Potency [9] | max response [10] 10.8% | Potency [11] | Potency [12] | Potency [13] | Potency [14]

C=CC(=O)OCC1CC2CC1C1CCC(COC(=O)C=C)C21 (stereo not given)
active: Potency [16] 49 µM | Potency [11] 49 µM | Potency [13] 49 µM | Potency [14] 38.9 µM
inactive: Potency [1] | Potency [2] | Potency [6]

c1ccc2sc(SN(C3CCCCC3)C3CCCCC3)nc2c1
inactive: Potency [1] | Potency [17] | outcome [3] | Potency [15] | Potency [4] | Potency [5] | Potency [6] | Potency [7] | Potency [16] | Potency [8] | Potency [9] | max response [10] 3.85% | Potency [11] | Potency [18] | Potency [12] | Potency [13] | Potency [14]

C=C1C[C@@]23CC[C@H]4[C@@](C)(CCC[C@@]4(C)C(=O)O[C@@H]4O[C@H](CO)[C@@H](O)[C@H](O)[C@H]4O)[C@@H]2CC[C@]1(O[C@@H]1O[C@H](CO)[C@@H](O)[C@H](O[C@@H]2O[C@H](CO)[C@@H](O)[C@H](O)[C@H]2O)[C@H]1O[C@@H]1O[C@H](CO)[C@@H](O)[C@H](O)[C@H]1O)C3
inactive: Potency [1] | Potency [17] | outcome [3] | Potency [15] | Potency [19] | activity change, positive = activation [20] 1.6% | Potency [4] | Potency [5] | Potency [6] | Potency [7] | Potency [16] | Potency [9] | max response [10] 3.82% | Potency [11] | Potency [18] | Potency [12] | Potency [13] | Potency [14]

C=C(C)C(=O)OCCCCCCCCCCCCC
inactive: Potency [1] | Potency [2] | outcome [3] | Potency [15] | Potency [4] | Potency [5] | Potency [6] | Potency [7] | Potency [16] | Potency [8] | Potency [9] | max response [10] 4.36% | Potency [11] | Potency [12] | Potency [13] | Potency [14]

Clc1cc(Cl)nc(Cl)n1
inactive: Potency [1] | Potency [17] | Potency [15] | Potency [4] | Potency [6] | Potency [7] | Potency [16] | Potency [8] | Potency [9] | Potency [11] | Potency [18] | Potency [12] | Potency [13] | Potency [14]

Cc1cc(=O)c2c(O)c3c(O)cc(=O)c4c3c3c(cc(O)c1c23)C(C)(C)C=4O
inactive: activation [1] 13.3% [at 19 µM] | activity change, negative = cytotoxicity [2] 15.9% [at 15.8 µM] | activation [3] -2.37% [at 15.8 µM] | activity change, negative = cytotoxicity [4] -25.2% [at 15.8 µM] | activity change, negative = cytotoxicity [8] -25.2% [at 15.8 µM] | viability change, negative = cytotoxic [9] -10.2% [at 15.8 µM]
active: Potency [5] 1.17 µM | Potency [16] 4.65 µM | Potency [11] 5.22 µM | Potency [18] 4.65 µM | Potency [13] 4.65 µM | Potency [14] 3.69 µM

COc1cc(C(=O)NC2CCN(C)CC2)ccc1Nc1ncc2c(n1)N(C1CCCC1)CC(F)(F)C(=O)N2C
inactive: Potency [1] | outcome [3] | activity change, positive = activation [20] -53.6%
active: Potency [2] 20 µM | Potency [4] 40 µM | Potency [5] 0.0142 µM | Potency [7] 44.9 µM | Potency [16] 35.7 µM | Potency [10] 0.0179 µM | Potency [11] 20 µM | Potency [12] 40 µM | Potency [13] 40 µM | Potency [14] 22.5 µM

CCC(C)(C)OC
inactive: Potency [1] | Potency [17] | outcome [3] | Potency [15] | Potency [19] | activity change, positive = activation [20] -8.72% | Potency [4] | Potency [5] | Potency [6] | Potency [7] | Potency [16] | Potency [8] | Potency [9] | max response [10] 7.38% | Potency [11] | Potency [18] | Potency [12] | Potency [13] | Potency [14]

Nc1nnc(-c2ccc([N+](=O)[O-])o2)o1
inactive: Potency [2] | Potency [17] | outcome [3] | Potency [15] | Potency [5] | Potency [6] | Potency [16] | Potency [8] | Potency [9] | max response [10] -27% | Potency [11] | Potency [18] | Potency [13]

CCOC(=O)c1ccc(O)c(O)c1
inactive: Potency [1] | outcome [3] | Potency [15] | Potency [4] | Potency [5] | Potency [6] | Potency [7] | Potency [16] | Potency [8] | Potency [9] | max response [10] -21.6% | Potency [11] | Potency [12] | Potency [13] | Potency [14]

CC(C)(c1ccccc1)c1ccccc1
active: Potency [16] 51.1 µM | Potency [11] 51.1 µM
inactive: Potency [1] | outcome [3] | Potency [15] | Potency [4] | Potency [5] | Potency [7] | Potency [9] | max response [10] -9.58% | Potency [18] | Potency [12] | Potency [13] | Potency [14]

c1csc(SSc2cccs2)c1
active: Potency [19] 61.1 µM | Potency [14] 54.9 µM
inactive: Potency [1] | outcome [3] | Potency [15] | activity change, positive = activation [20] -56.7% | Potency [6] | Potency [11] | Potency [18]

CN1C(=O)OC(C)(C)C1=O
inactive: Potency [2] | Potency [17] | Potency [15] | Potency [19] | activity change, positive = activation [20] 4.82% | Potency [4] | Potency [5] | Potency [6] | Potency [7] | Potency [16] | Potency [8] | Potency [9] | max response [10] 0.839% | Potency [11] | Potency [18] | Potency [12] | Potency [13] | Potency [14]
